SMILES strings stand for the structures. Unmarked numbers belong to inactive results.

Data on nine compounds can be found in PubChem BioAssay.

This assay can be described thus: MM1S myeloma cell viability, profiling panel, resazurin fluorescence, basal, 24 h, PK04 Diversity Set (AID 1174).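 Also: MM1S multiple myeloma cell line; test concentration not given here.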 As to conditions: higher = more signal, called active from +8 up or from −8 down.
On to `COc1ccc(C#Cc2ccc3c(c2)[C@]2(C(=O)N3)[C@H](c3ccccc3OCCO)N3[C@H](c4ccccc4)[C@H](c4ccccc4)OC(=O)[C@H]3[C@@H]2C(=O)Nc2nc3ccccc3s2)cc1`, for which the z-score was -0.545.

With `O=C(CS)NCCCCCCNC(=O)[C@@H]1C[C@@H]2C(=O)N[C@@H](Cc3ccccc3)C(=O)N2[C@@H]1c1cccc(OCCO)c1`, the z-score is -0.137.

`CC(C)N1C(=O)c2ccccc2[C@](C)(C(=O)NCCN2CCOCC2)[C@@H]1c1ccc(CO)cc1`: the z-score is -0.139.

`CCCC=C(CCC)[C@@H](NC(=O)c1cccs1)c1ccc(C(F)(F)F)cc1`: the z-score was 0.116.

As for `C[N+](C)(C)CCCCNC(=O)[C@@H]1C[C@@H]2C(=O)N[C@@H](Cc3ccccc3)C(=O)N2[C@@H]1c1cccc(OCCO)c1`, the z-score is 0.548.

Regarding `Cc1ccc(S[C@]2(C(=O)NC3CC3)CC(=O)N(Cc3ccccc3)[C@@H]2c2ccc(CO)cc2I)cc1`, the z-score was -2.45.

For the compound `CCOC(=O)C1=C[C@@H](C(C)(C)C)N(S(=O)(=O)c2ccc(C)cc2)[C@H]1c1ccc(F)cc1`, the z-score is -0.544.

For the compound `COc1ccc(C(O)C2C=CC3C(=O)N(Cc4ccccc4)C(=O)C3N2n2cnnc2)cc1OCc1ccccc1` (centres undefined), the z-score is 0.708.

`CC1CC/C=C\[C@H]2OC34C=CCN(C(C)(C)C)C(=O)[C@H]3N(CCO)C(=O)[C@@H]4C2C(=O)O1` (some centres undefined): the z-score was -0.0542.
